Shown are actives, neighbours in structure and some others; about 12% of the full set was active somewhere.
BAZ2B block: blocks human BAZ2B | Potency, µM (top dose mostly 114 µM), inactives show at the highest dose activity change, negative = inhibition, actives largely listed as inhibitors | AlphaScreen BAZ2B-H3K14Ac peptide displacement | AID 504333 | Q9UIF8 | actives 4.4% (n = 360,000); note: % is set by controls: 0 for no effect and ±100 for the full control effect; nearly all actives have a fitted effect of over 60% in size
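Compounds, titrated to a top concentration of 110 uM, were incubated 30 min at room temperature with preformed BAZ2B/acetyl-K14 H3 peptide complex (50 nM each). Proximity signal was measured by AlphaScreen after 20 min with beads.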
JMJD2A Tudor inh: blocks the human JMJD2A Tudor domain; actives 4.4% (n = 390,000); O75164; AlphaScreen JMJD2A-Tudor / H3K4me3 peptide binding; Potency, µM (titrated, usually from 114 µM), for the others: at the highest dose activity change, negative = inhibition, usual class: inhibitors; note: % is set by controls: 0 for no effect and ±100 for the full control effect; nearly all actives have a fitted effect of over 50% in size
G9a block: blocks human histone lysine methyltransferase G9a. G9a H3K9 monomethylation, AlphaScreen, 2 h. Potency, µM (titrated, usually from 102 µM), for the others: at the highest dose activity, negative = inhibition, most hits filed as inhibitors. actives 8.8% (n = 350,000); note: % is set by controls: 0 for no effect and ±100 for the full control effect; nearly all actives have a fitted effect of over 75% in size
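Using a bead-based AlphaScreen, monomethylated H3K9 product from 2 h room-temperature reactions (G9a 20 nM, peptide 500 nM, SAM 20 uM) was detected with 0.5 ug/mL rabbit anti-H3K9me1 antibody.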
Sfp inh: blocks B. subtilis Sfp PPTase activity | Biochemical Sfp PPTase activity, qHTS | actives 3.5% (n = 310,000) | Q9F4F7 | Potency, µM, for inactives: largest response in the series, negative = inhibition, usual class: inhibitors;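 note: the enzyme is Sfp with the accession as filed and its product quenches rhodamine fluorescence; 0% = enzyme reaction without inhibitor and -100% = no enzyme wells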
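Reaction rates are the 30-min fluorescence difference (ex 525, em 598 nm) in wells containing 15 nM Sfp, 5 uM rhodamine-CoA and 12.5 uM BHQ-2-YbbR at pH 7.6 with 10 mM MgCl2.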
L3MBTL1 inh: blocks human L3MBTL1; Q9Y468; AlphaScreen L3MBTL1–H3K9me1 peptide binding; Potency, µM (doses to about 57.1 µM), without a hit: at the highest dose activity, negative = inhibition, actives largely listed as inhibitors; actives 0.66% (n = 230,000); AID 485360; note: % is set by controls: 0 for no effect and ±100 for the full control effect; nearly all actives have a fitted effect of over 60% in size
Target sequence (Q9Y468 whole entry, looked up): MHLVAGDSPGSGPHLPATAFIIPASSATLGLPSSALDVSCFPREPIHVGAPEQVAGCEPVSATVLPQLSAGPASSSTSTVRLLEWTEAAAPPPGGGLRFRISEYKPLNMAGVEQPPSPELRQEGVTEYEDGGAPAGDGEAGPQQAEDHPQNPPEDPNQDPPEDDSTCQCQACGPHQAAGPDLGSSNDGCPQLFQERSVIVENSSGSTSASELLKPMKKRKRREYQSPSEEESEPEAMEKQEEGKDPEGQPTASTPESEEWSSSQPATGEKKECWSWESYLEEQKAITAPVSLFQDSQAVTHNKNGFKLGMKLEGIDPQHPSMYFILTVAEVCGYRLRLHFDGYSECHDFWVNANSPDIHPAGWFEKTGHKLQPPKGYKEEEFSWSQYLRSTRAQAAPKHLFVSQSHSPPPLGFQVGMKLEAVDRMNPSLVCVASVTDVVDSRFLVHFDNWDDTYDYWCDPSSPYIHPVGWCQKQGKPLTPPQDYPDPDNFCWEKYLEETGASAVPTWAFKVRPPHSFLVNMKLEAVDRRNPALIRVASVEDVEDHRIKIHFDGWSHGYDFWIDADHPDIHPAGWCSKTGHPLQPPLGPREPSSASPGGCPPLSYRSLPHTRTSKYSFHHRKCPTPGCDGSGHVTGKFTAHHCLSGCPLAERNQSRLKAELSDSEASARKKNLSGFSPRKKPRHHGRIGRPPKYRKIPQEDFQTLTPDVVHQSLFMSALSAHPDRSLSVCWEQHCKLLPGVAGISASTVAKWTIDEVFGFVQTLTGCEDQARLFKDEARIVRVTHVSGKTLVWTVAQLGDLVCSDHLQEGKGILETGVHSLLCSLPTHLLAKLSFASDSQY
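L3MBTL1 (50 nM) pre-complexed 30 min with biotinylated H3(1-15)K9me1 peptide (75 nM), then compounds added for 30 min at room temperature; AlphaScreen streptavidin donor/nickel chelate acceptor beads (10 ug/mL final) read after 30 min dark incubation.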
HP1b chromo inh: HP1-beta chromodomain-methylated histone interaction inhibition | P83916 | AlphaScreen HP1-beta / biotin-H3K9me3 peptide binding | Potency, µM (doses to about 114 µM), inactives show at the highest dose activity change, negative = inhibition, actives largely listed as inhibitors | actives 0.56% (n = 390,000); note: nearly all actives have a fitted effect of over 70% in size
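AlphaScreen: HP1-beta (50 nM) preformed 30 min with biotin-H3(1-18)K9me3 peptide (50 nM) in PBS pH 7.4, 0.01% Tween-20. Compound added for 30 min at RT, then streptavidin donor/nickel chelate acceptor beads (10 ug/mL) for 30 min.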
* = called active by the depositor; ? = inconclusive; . = no result given; ! = a repeat was not active; [ ] = another dose, or the depositor's remark. Calls come from the whole dose curve; as a rule, active = well fitted curve in the direction sought with a large enough effect; inconclusive = small, poorly fitted or top-dose-only effect, or another doubt; inactive = no such curve, though single readings can be large; an effect the other way counts as inactive or inconclusive. Potency is the fitted concentration of half-maximal effect.

SMILES	BAZ2B block	JMJD2A Tudor inh	G9a block	Sfp inh	L3MBTL1 inh	HP1b chromo inh
COc1ccc(-n2ncc(C(=O)N3CCN(c4cc(C)ccc4C)CC3)c2C2CCN(C(=O)OC(C)(C)C)CC2)cc1	-0.6%[57.1 µM]	-29.8%	-10.3%[59 µM]	.	.	-10.6%
CCSc1nc(-c2ccc(Cl)cc2)nc2c1Cc1c(CO)cnc(C)c1O2	-16.0%	-30.8%	?	.	.	27.0%
Cc1cccc(OCC(=O)N(Cc2ccc(N(C)C)cc2)C2CCS(=O)(=O)C2)c1 (stereo not given)	?	?	.	1.2%	-14.6%	-16.8%
COc1ccc2ccc3c(c2c1)N=C[C@]1(O3)N(C)c2ccccc2C1(C)C	50.1µM*	-28.2%[11.4 µM]	28.8%[0.501 µM]	50.1µM*	-0.1%	?
Cc1ccc(C2(CCNCc3ccc(N(C)C)cc3)CCOC(C(C)C)C2)cc1 (stereo not given)	35.5µM*	39.8µM*	?	13.8%	?	?
CCN1CCN(C(=O)c2ccc3c(c2)S(=O)(=O)c2ccccc2C3=O)CC1	-31.0%	5.8%	50.1µM*	6.2%	.	37.9%
CCOc1ccc(C(=O)Nc2ccccc2C(=O)OCc2cc(=O)n3nc(C4CC4)sc3n2)cc1	-11.0%	0.7%	1.0%[12.7 µM]	.	.	25.4%
O=c1ccc2c(OCCCCc3ccccc3)c3ccoc3cc2o1	.	.	40.6%[59 µM]	.	.	.
NC(=S)c1ccc[n+]([C@@H]2O[C@@H](COP(=O)([O-])OP(=O)(O)OC[C@H]3O[C@@H](n4cnc5c(N)ncnc54)[C@H](OP(=O)(O)O)[C@H]3O)C(O)C2O)c1 (stereo not given in full)	.	.	17.8µM*	.	.	.
Cc1c(-c2ccccc2)c(=O)oc2cc(O)ccc12	-12.0%	3.6%	18.5%	17.1%	.	47.2%
NS(=O)(=O)c1ccc(NC(=O)c2c(F)cccc2Cl)cc1	-3.0%	-3.0%	5.6%	6.2%	4.3%	36.3%
Cc1nnc(NC(=O)c2ccc(S(=O)(=O)N3CC(C)CC(C)C3)cc2)o1 (stereo not given)	?	?	7.7%	15.9%	.	30.4%
Cc1noc(C)c1C(=O)N1CCN(S(=O)(=O)c2cccc(Cl)c2Cl)CC1	-11.5%	-7.7%	22.5%[12.7 µM]	14.3%	8.2%	6.1%
CC1(C)C2CCC(C2)C1(C)NC(=O)CNCC1CCCCC1 (stereo not given)	.	?	5.62µM*	-7.0%	-3.1%	?
O=C(/C=C/c1ccc(O)cc1)c1ccccc1	-10.2%	-7.7%	.	-5.5%	-0.8%	24.2%
Cc1cc(CNC(=S)Nc2ccc(S(=O)(=O)Nc3ncccn3)cc2)nn1C	-2.2%	-4.2%	.	-14.7%	.	35.7%
O=[N+]([O-])c1ccc(N/N=C/c2c[nH]c3ccccc23)cc1	?	?	28.4%[0.501 µM]	7.2%	-13.4%	?
Cn1cnc(S(=O)(=O)N2CCC(C(=O)N3CCN(c4ccc(Cl)cc4)CC3)CC2)c1	-7.6%	-7.3%	2.0%[59 µM]	.	.	19.4%
COc1ccc(N=C2C(=Nc3ccc(OC)cc3)N(c3ccccc3)C(=S)N2C(=O)c2ccc(Cl)cc2)cc1	?	?	7.08µM*	50.1µM*	-16.3%	?
Cc1ccc(OC(=O)CN2C(=O)c3ccccc3C2=O)cc1C	15.8%	-6.3%	21.0%	5.2%	.	16.2%
COc1ccc(-n2c3c(cc(-c4nc(-c5ccc(C)cc5)cs4)c2=O)C(=O)CC(C)(C)C3)cc1	7.4%	3.4%	2.4%[59 µM]	.	.	75.7%
COCCCNC(=O)CC(c1cc(OC)c(OC)c(OC)c1)N1Cc2ccccc2C1=O (stereo not given)	-14.5%	-6.9%	-1.4%[59 µM]	.	.	16.2%
C[C@]12c3[nH]c4ccc(Cl)cc4c3CCN1C(=O)[C@@H](CC(=O)NCCCn1ccnc1)C[C@@H]2C(=O)N1CCCCC1	.	?	.	.	-9.1%	12.8%
O=C(CSc1oc(-c2cccs2)nc1S(=O)(=O)c1ccccc1)NC1CCCCC1	-34.9%	-12.9%	-9.9%[2.33 µM]	39.8µM*	.	5.6%
CC(C)(C)c1ccc(C2=NC(=O)C(CC(=O)O)S2)cc1 (stereo not given)	?	-21.8%	50.1µM*	50.1µM*	.	-4.9%
SMILES	BAZ2B block	JMJD2A Tudor inh	G9a block	Sfp inh	L3MBTL1 inh	HP1b chromo inh
CCN1CCN(S(=O)(=O)c2cc(C(=O)O)ccc2Cl)CC1	-20.2%	-12.0%	?	1.3%	2.6%	47.3%
Clc1ccccc1Cn1cccc1C1=NC(Cc2ccccc2)CO1 (stereo not given)	.	14.0%	47.2%[59 µM]	.	.	77.9%
Cc1ccc2c(c1)sc(-c1ccc(N(C)C)cc1)[n+]2C	-36.1%	-33.8%	50.1µM*	-10.7%	.	23.3%
Oc1[nH]c2ccccc2c1N=Nc1c(F)c(F)c(Cl)c(F)c1F	-6.7%	-1.3%	-3.2%	18.0%	.	52.3%
Cc1ccc(-n2c(=O)c3oc4ccccc4c3n(Cc3cccc(F)c3)c2=O)cc1C	?	-15.4%	-35.5%[59 µM]	.	.	28.2%
O=C(Nc1nccs1)c1ccc2nccnc2c1	-2.1%	79.4µM*	-12.3%	6.5%	-4.4%	-22.2%
Cc1ccc(Nc2cc(C)nc3ncnn23)cc1	-17.8%	-12.6%	70.8µM*	20.7%	-11.0%	27.9%
COc1cc(C2Nc3cccc4cccc(c34)N2)cc(OC)c1OC(C)=O	?	?	12.6µM*	-25.8%	?	?
CCN(CC(=O)NCc1ccccn1)S(=O)(=O)c1ccc(Cl)cc1	0.0%	-5.1%	12.6µM*	?	9.4%[11.4 µM]	5.6%
CCn1nc(CC(=O)Nc2nnc(CC(=O)N3CCCCC3)s2)c2ccccc2c1=O	?	2.7%	?	4.6%	.	36.8%
COc1nc(=O)n(C2CCCO2)cc1C (stereo not given)	.	-11.1%	.	.	.	32.6%
O=C(NCc1ccccc1Cl)c1ccc(CSc2nc3ccncc3[nH]2)cc1	-20.5%	-26.8%	-37.5%	17.0%	2.2%	14.2%
NNC(=O)C(=O)NCCCN1CCOCC1	-29.3%	?	56.2µM*	4.9%	-0.3%	15.2%
Cc1ccc(-n2c(SCC(=O)OC(C)C)nnc2-c2ccccn2)cc1	50.1µM*	50.1µM*	-7.8%[59 µM]	-13.7%	-16.3%	17.8%
CCCc1cc(=O)[nH]c(Nc2ccc(N3CCCCC3)cc2)n1	50.1µM*	50.1µM*	8.91µM*	-3.1%	6.4%[11.4 µM]	?
CCN1CCN(C(=O)CSc2nc(N)cc(N)n2)CC1	-9.2%	-14.3%	44.7µM*	-1.9%	2.6%	37.1%
COc1cc(C(=S)N2CCOCC2)cc(OC)c1OC(=O)c1ccc(F)cc1	?	-35.2%	.	28.2µM*	-10.0%	?
O=c1[nH]c(/C(Cl)=C/c2cccc(F)c2)nc2cc(C(F)(F)F)ccc12	-10.9%	-8.3%	7.9%	5.5%	5.4%	21.5%
O=C(NC1CCCC1)c1cnn(-c2ccc(F)cc2F)c1C1CCNCC1	11.2%[57.1 µM]	1.6%	-6.1%[59 µM]	.	.	8.2%
COc1ccc(C2(CNC(=O)c3cccc([N+](=O)[O-])c3)CCOCC2)cc1OC	10.4%	56.2µM*	-3.9%[59 µM]	1.7%	-8.1%	0.2%
CC(C)C1CC(CCNCc2ccc(N(C)C)cc2)(c2ccccc2)CCO1 (stereo not given)	25.1µM*	31.6µM*	35.5µM*	4.3%	-29.9%	?

Bioassay records from PubChem BioAssay.
